An excerpt weighted towards active compounds, which were near 21% of everything screened.
DT40 TDP1 no CPT – qHTS for Inhibitors of human tyrosyl-DNA phosphodiesterase 1 (TDP1): qHTS in cells in absence of CPT | 420,000 compounds, 15% hits | Potency, µM (titrated, usually from 46.2 µM), for inactives: top-dose activity change, negative = growth inhibition, usual class: inhibitors | DT40 Tdp1-/- hTDP1 cells, no CPT, ATP luminescence, 48 h | AID 686978, 2013; further: potency means the concentration at half of the fitted maximal effect; nearly all actives have a fitted effect of over 55% in size
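No-CPT arm: Tdp1-/-;hTDP1 DT40 cells (400/well) plus compounds, incubated ≥48 hr at 37 °C. Readout CellTiter-Glo luminescence.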
RORg inh – ROR gamma (mouse) transcription inhibition. P51450. Drosophila S2 Gal4-RORgamma UAS-luciferase reporter, 20 h. Potency, µM (doses to about 53.6 µM), for inactives: top-dose activity change, negative = inhibition, usual class: inhibitors. 310,000 compounds, 5.4% hits. AID 2551; further: potency means the concentration at half of the fitted maximal effect; nearly all actives have a fitted effect of over 60% in size
Target sequence (P51450 whole entry, looked up, the tested form may be a part): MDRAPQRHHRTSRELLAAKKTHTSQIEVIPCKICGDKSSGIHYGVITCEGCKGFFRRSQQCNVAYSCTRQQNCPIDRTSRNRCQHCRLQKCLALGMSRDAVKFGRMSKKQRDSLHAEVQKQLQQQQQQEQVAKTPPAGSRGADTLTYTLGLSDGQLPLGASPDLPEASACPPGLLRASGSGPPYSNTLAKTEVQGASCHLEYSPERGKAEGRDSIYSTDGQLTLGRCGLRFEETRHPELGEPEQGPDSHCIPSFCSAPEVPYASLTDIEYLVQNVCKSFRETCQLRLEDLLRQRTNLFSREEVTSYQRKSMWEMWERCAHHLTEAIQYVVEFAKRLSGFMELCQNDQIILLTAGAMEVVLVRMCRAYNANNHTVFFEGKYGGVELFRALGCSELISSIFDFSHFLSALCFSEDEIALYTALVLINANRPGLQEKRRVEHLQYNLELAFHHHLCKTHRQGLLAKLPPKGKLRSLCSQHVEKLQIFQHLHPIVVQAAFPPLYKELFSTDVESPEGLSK
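Drosophila S2 cells stably expressing Gal4-DBD/mouse RORγ fusion under metallothionein promoter plus UAS-luciferase; compound 1 h, then 700 uM CuSO4 induction for 20 h at ambient temperature; inhibition read as reduced luminescence.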
TDP1 cell CPT – growth inhibition of DT40 Tdp1-/-;hTDP1 cells with camptothecin (screen for TDP1 inhibitors) | chicken DT40 Tdp1-/-;hTDP1 cells + 20 nM CPT, ATP luminescence, 48 h | 420,000 compounds, 12% hits | Potency, µM (series often up to 46.2 µM), for inactives: top-dose activity change, negative = growth inhibition, most hits filed as inhibitors; further: potency means the concentration at half of the fitted maximal effect; nearly all actives have a fitted effect of over 55% in size
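Chicken DT40 Tdp1-/- cells complemented with human TDP1, 400 cells/well, exposed to compounds plus 20 nM camptothecin for at least 48 h at 37 C; viability read as ATP content by CellTiter-Glo luminescence.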
ELG1 DNA repair – blocks ELG1-dependent DNA repair in HEK293T cells; HEK293T ELG1-luciferase reporter, luminescence, 16 h; DNA damage induced by 5-fluorouridine; Potency, µM (highest dose often 46.1 µM), without a hit: at the highest dose activity change, negative = inhibition, hits mostly inhibitors; 330,000 compounds, 2.3% hits; AID 504467; further: potency means the concentration at half of the fitted maximal effect; nearly all actives have a fitted effect of over 55% in size
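5-Fluorouridine DNA damage + compound/DMSO, 2,000 cells/well, 16 h, 37 °C/5% CO2. ONE-Glo, 30 min RT, luminescence. Readout = decrease in reporter signal.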
Gal4-VP16 FLuc – Gal4-VP16 reporter inhibition counter-screen | Drosophila S2 Gal4-VP16 UAS-luciferase, luminescence, 20 h | AID 2546 | 310,000 compounds, 3.5% hits | Potency, µM (series often up to 53.6 µM), without a hit: top-dose activity, negative = inhibition, usual class: inhibitors;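 further: Gal4-VP16 expression switched on by copper sulfate through the metallothionein promoter; potency means the concentration at half of the fitted maximal effect; nearly all actives have a fitted effect of over 50% in size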
IL-1B inflam inh – inflammasome signaling inhibition, IL-1 beta readout. 360,000 compounds, 4.7% hits. activity change, % at 57.5 µM. THP-1 LPS/ATP IL-1B secretion, AlphaLISA, 16 h; active compounds read low; in the data active means activity change below about -50%; inconclusive means mostly about -30% to -49%
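Secreted IL-1B measured by AlphaLISA bead assay after 16 h compound exposure of THP-1 cells; compounds (final up to 57.5 uM) added 1 h before LPS (250 ng/mL) and ATP (1.25 mM) stimulation; lower signal means less secretion.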
An asterisk follows results filed as active; ! = a repeat was not active. Unless noted, the call rests on the fitted dose curve; in most records, active means well fitted curve in the direction sought with a large enough effect; inconclusive means small, poorly fitted or top-dose-only effect, or another doubt; inactive means no such curve, though single readings can be large; an effect the other way counts as inactive or inconclusive. On the % scale 0 is the no-effect control and ±100 the full control effect.

Results for CCN(CC(=O)NCCc1ccc(F)cc1)Cc1nc2ccccc2c(=O)[nH]1 ?
DT40 TDP1 no CPT: -26.3%; RORg inh: 7.94µM*; TDP1 cell CPT: inconclusive; ELG1 DNA repair: 1.2%; Gal4-VP16 FLuc: inconclusive; IL-1B inflam inh: 11.4

Results for CC(=O)Nc1ccc(/C=C(\C#N)C(=O)NC2CCCCC2)cc1 ?
DT40 TDP1 no CPT: inconclusive; RORg inh: -2.0%; TDP1 cell CPT: -8.8%; ELG1 DNA repair: inconclusive; Gal4-VP16 FLuc: -10.4%; IL-1B inflam inh: -85.5*

What do the screens show for `CCCCNc1c(-c2ccc(-c3ccc(OC)cc3)c(OC)c2)nc2ccccn12`?
DT40 TDP1 no CPT: 13µM*; TDP1 cell CPT: 18.4µM*; ELG1 DNA repair: inconclusive; IL-1B inflam inh: -75.1*

How did CCCC(=O)NNC(=O)CCC(=O)Nc1ccccc1Cl do in these assays?
DT40 TDP1 no CPT: -3.7%; RORg inh: 7.4%; TDP1 cell CPT: 11.8%; ELG1 DNA repair: -4.3%; Gal4-VP16 FLuc: 0.7%; IL-1B inflam inh: 1.4

How did O=C1Nc2ccc(Br)cc2C1(O)c1ccccc1 (configuration not stated) do in these assays?
DT40 TDP1 no CPT: 0.4%; RORg inh: 8.2%; TDP1 cell CPT: 3.2%; ELG1 DNA repair: 10.9%; Gal4-VP16 FLuc: 3.6%; IL-1B inflam inh: 42.3

How did CC(C)(C)c1ccc(OCc2nnc(-c3ccccc3)o2)cc1 do in these assays?
DT40 TDP1 no CPT: -26.4%; TDP1 cell CPT: -26.0%

What do the screens show for `Cc1noc(C)c1NC(=O)N(C)C[C@H]1Oc2ccc(NS(=O)(=O)c3cn(C)cn3)cc2C(=O)N([C@H](C)CO)C[C@@H]1C`?
DT40 TDP1 no CPT: -1.9%; TDP1 cell CPT: -8.3%; ELG1 DNA repair: 9.2%; IL-1B inflam inh: -1.1

What do the screens show for `CC/C(=C(\c1ccccc1)c1ccc(OCCN(C)C)cc1)c1ccccc1`?
DT40 TDP1 no CPT: 18.4µM*; RORg inh: 10µM*!; TDP1 cell CPT: 20.6µM*; Gal4-VP16 FLuc: 31.6µM*!; IL-1B inflam inh: -71.9*!

Results for O=C(CSc1ccccc1C(=O)N1CCCCC1)NCC1CCCCC1 ?
DT40 TDP1 no CPT: 3.3%; RORg inh: 2.51µM*; TDP1 cell CPT: -8.2%; ELG1 DNA repair: -4.8%; Gal4-VP16 FLuc: 8.6%; IL-1B inflam inh: 9.1

Results for COc1ccc(Cl)cc1NC(=O)CN(C)CC(=O)N(CC(C)C)c1c(N)n(CC(C)C)c(=O)[nH]c1=O ?
DT40 TDP1 no CPT: -1.1%; TDP1 cell CPT: 13.0%; ELG1 DNA repair: -18.7%; IL-1B inflam inh: 0.3

Results for CN(CC(=O)Nc1ccccc1Br)Cc1nc2ccccc2c(=O)[nH]1 ?
DT40 TDP1 no CPT: inconclusive; RORg inh: 28.2µM*; TDP1 cell CPT: inconclusive; ELG1 DNA repair: -16.6%; Gal4-VP16 FLuc: -17.5%; IL-1B inflam inh: -18.9

How did Cc1ccc(C(=O)NNC(=O)/C=C\C(=O)O)cc1 do in these assays?
DT40 TDP1 no CPT: 4.2%; RORg inh: inconclusive; TDP1 cell CPT: 0.6%; ELG1 DNA repair: inconclusive; Gal4-VP16 FLuc: 3.2%; IL-1B inflam inh: 2.0

How did Cc1ccc2ncc(C(=O)N3CCN(c4ccccc4F)CC3)c(=O)n2c1 do in these assays?
DT40 TDP1 no CPT: -5.8%; TDP1 cell CPT: 0.0%

What do the screens show for `CN(C)CCCNS(=O)(=O)c1ccc(NC2CCCCCC2)c([N+](=O)[O-])c1`?
DT40 TDP1 no CPT: 2.31µM*; RORg inh: -13.2%; TDP1 cell CPT: 2.91µM*; ELG1 DNA repair: inconclusive; Gal4-VP16 FLuc: 20µM*; IL-1B inflam inh: -71.5*

How did CC(=O)NC(c1ccc(C)cc1)c1cc([N+](=O)[O-])c2cccnc2c1O (configuration not stated) do in these assays?
DT40 TDP1 no CPT: 14.6µM*; RORg inh: 2.82µM*; TDP1 cell CPT: 5.8µM*; ELG1 DNA repair: inconclusive; Gal4-VP16 FLuc: 3.98µM*; IL-1B inflam inh: 118.7

What do the screens show for `C/C(=N\NC(=O)c1nonc1N)c1cccs1`?
DT40 TDP1 no CPT: -15.4%; RORg inh: 0.316µM*; TDP1 cell CPT: -18.2%; ELG1 DNA repair: inconclusive; Gal4-VP16 FLuc: 1.3%; IL-1B inflam inh: 10.8

What do the screens show for `CCOC(=O)c1c(-c2ccccc2)csc1NC(=O)CSc1nc(N)cc(N)n1`?
DT40 TDP1 no CPT: 8.2µM*; RORg inh: inconclusive; TDP1 cell CPT: inconclusive; ELG1 DNA repair: -22.8%; Gal4-VP16 FLuc: -17.6%; IL-1B inflam inh: -9.9

How did CN1CCN(C(=S)c2cn(Cc3ccc(Br)cc3)c3ccccc23)CC1 do in these assays?
DT40 TDP1 no CPT: inconclusive; RORg inh: 25.1µM*; TDP1 cell CPT: 20.6µM*; ELG1 DNA repair: -23.2%; Gal4-VP16 FLuc: -7.7%; IL-1B inflam inh: -11.5

What do the screens show for `O=[N+]([O-])c1cc(-c2nc(-c3ccccc3)no2)ccc1N1CCCCC1`?
DT40 TDP1 no CPT: inconclusive; TDP1 cell CPT: -17.0%

What do the screens show for `COc1cccc(-c2cncnc2NCc2ccc(OC)cc2OC)c1`?
DT40 TDP1 no CPT: 16.4µM*; RORg inh: inconclusive; TDP1 cell CPT: inconclusive; Gal4-VP16 FLuc: -3.5%

How did COc1cccc(NC(=O)c2ncc(Cl)c(Cl)c2Cl)c1 do in these assays?
DT40 TDP1 no CPT: 5.17µM*; RORg inh: 4.4%; TDP1 cell CPT: 7.31µM*; ELG1 DNA repair: inconclusive; Gal4-VP16 FLuc: inconclusive; IL-1B inflam inh: -14.8

Results for Cc1cc(C)nc(N2CCCC(C(=O)Nc3nnc(C)s3)C2)n1 (configuration not stated) ?
DT40 TDP1 no CPT: -4.5%; RORg inh: 10.7%; TDP1 cell CPT: -7.3%; ELG1 DNA repair: 3.0%; Gal4-VP16 FLuc: 3.6%; IL-1B inflam inh: -2.6

Results for CCOC(=O)c1ccc(NC(=O)c2cn3c4c(ccc(Cl)c4c2=O)OC(C)C3)cc1 (configuration not stated) ?
DT40 TDP1 no CPT: 2.0%; TDP1 cell CPT: -8.7%

Results for COc1ccc(OC)c(S(=O)(=O)NCCCN2CCOCC2)c1 ?
DT40 TDP1 no CPT: -1.9%; TDP1 cell CPT: -7.6%; ELG1 DNA repair: -1.8%; IL-1B inflam inh: -10.2

How did CC(C)Oc1ccc(-c2nc3c(C#N)c[nH]n3c2NC2CCCCC2)cc1 do in these assays?
DT40 TDP1 no CPT: 23.1µM*; TDP1 cell CPT: inconclusive

What do the screens show for `CCOC(=O)c1oc2ccc(S(=O)(=O)n3nc(-c4ccc(OC)cc4)cc3N)cc2c1C`?
DT40 TDP1 no CPT: 2.91µM*; RORg inh: 28.5%; TDP1 cell CPT: 2.91µM*; ELG1 DNA repair: inconclusive; Gal4-VP16 FLuc: -15.9%; IL-1B inflam inh: 17.9
